Test results as given in PubChem BioAssay.
Activity calls are given as the source filed them. Unless noted, the rule behind the calls is not given here.

Tests used:
[1] = anti-His antibody binders, primary screen, artefact control for SMM control protein annotation, biochemical, small-molecule microarray, 635 nm fluorescence (AID 1128); conditions: anti-His Alexa647 antibody binding, higher = more signal;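 note: score merges feature fluorescence with signal-to-noise for each printed compound spot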
[2] = system: Human papillomavirus type 1a E7 protein (residues 1-88); test: HPV1a E7 small-molecule binders, primary screen, biochemical, small-molecule microarray, residues 1-88, 635 nm (AID 1129); conditions: small-molecule microarray binding, fluorescence 635 nm; higher = more signal
[3] = biological target: Focal adhesion kinase 1 (Homo sapiens) (UniProt Q05397); test: small-molecule microarray binders of FAK, primary screen, biochemical, 635/667 nm fluorescence, BSA, DTT (AID 1130); conditions: PTK2 binding, 635 nm fluorescence, higher = more signal;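 note: composite of spot emission at 667 nm and signal to noise over triplicate slides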
[4] = system: Fibrinogen (Alexa647-labelled); test: fibrinogen binders on compound microarrays, profiling panel, artefact control for SMM control-protein annotation, biochemical, small-molecule microarray, 635/667 nm fluorescence (AID 1131); conditions: fibrinogen-A647 binding fluorescence, higher = more signal;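 note: z-score merges 667 nm fluorescence with per-spot signal-to-noise over triplicate slides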
[5] = biological target: Follistatin (Homo sapiens) (UniProt P19883); test: follistatin binders on small-molecule microarrays, primary screen, biochemical, small-molecule microarray, 635/667 nm fluorescence (AID 1132); conditions: FST binding, 635 nm fluorescence, higher = more signal
[6] = biological target: Fibroblast growth factor 2 (Homo sapiens) (UniProt P09038); test: FGF2 binders on small-molecule microarrays, primary screen, biochemical, small-molecule microarray, 635/667 nm fluorescence (AID 1133); conditions: small-molecule microarray binding, FGF2, fluorescence 635/667; higher = more signal
[7] = mitochondrial membrane potential change in A549 cells, profiling panel, cell-based, JC-1 fluorescence, basal, 24 h, 100 nL (AID 1138); conditions: higher = more signal;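 note: A549 lung adenocarcinoma cells under basal conditions with no added stimulus; test concentration not given here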
Lefty1 = Lefty1 binders on small-molecule microarrays, primary screen, biochemical, small-molecule microarray, 635/667 nm fluorescence (AID 1139); conditions: small-molecule microarray binding, fluorescence 635/667; higher = more signal
[8] = system: wheat germ agglutinin (Triticum aestivum), Alexa647-labelled; test: wheat germ agglutinin binders on compound microarrays, profiling panel, artefact control for SMM control-protein annotation, biochemical, small-molecule microarray, 635/667 nm fluorescence (AID 1140); conditions: WGA-A647 binding, 635 nm fluorescence, higher = more signal;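 note: score merges 667 nm feature emission with signal to noise over triplicate slides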
[9] = biological target: Luciferin 4-monooxygenase (Photinus pyralis) (UniProt P08659); test: firefly luciferase enzyme inhibitors, primary screen, biochemical, luminescence, purified enzyme, 2006 set (AID 1141); conditions: SteadyGlo luminescence, 30 min, higher = more signal, called active from +8 up or from −8 down;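 note: cell-free assay with purified firefly luciferase at 100 ng per well in PBS; test concentration not given here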
[10] = system: Wnt5a (protein binding on small-molecule microarray); test: Wnt5a binders on small-molecule microarray, primary screen, biophysical, 635/667 nm fluorescence (AID 1142); conditions: 635 nm fluorescence, higher = more signal;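 note: fluorescence read at 667 nm with signal to noise per printed feature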
[11] = cell viability in Huh7 cells, primary screen, cytotoxicity control for HCV replication inhibitor project, CellTiter-Glo luminescence, basal, 48 h (AID 1143); conditions: Huh7 HCV replicon, higher = more signal, called active from +8 up or from −8 down;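 note: Huh7 hepatoma cells carrying a hepatitis C replication reporter with no stimulus; test concentration not given here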
[12] = P. aeruginosa biofilm formation inhibitors, primary screen, PAO1 strain, BacTiter-Glo luminescence, LB-PBS (AID 1144); conditions: 12 h, higher = more signal
[13] = CREB reporter modulators without forskolin, primary screen, cell-based, PC12, CRE-LacZ reporter, unstimulated (AID 1145); conditions: no forskolin, luminescence, 4.5 h, higher = more signal, called active from +8 up or from −8 down
[14] = CREB reporter modulators under forskolin, primary screen, cell-based, PC12, CRE-LacZ reporter, forskolin-stimulated (AID 1146); conditions: luminescence, 4.5 h, higher = more signal, called active from +8 up or from −8 down;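 note: PC12 cells with 6xCRE LacZ reporter stimulated by forskolin 10 µM; beta-galactosidase reporter signal reflecting CREB driven transcription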
[15] = biological target: Streptavidin (Streptomyces avidinii) (UniProt P22629); test: streptavidin binders on small-molecule microarray, primary screen, artefact control for SMM compound annotation, biophysical, 635/667 nm fluorescence (AID 1147); conditions: streptavidin binding, higher = more signal;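 note: signal reflects streptavidin binding to arrayed compounds as a control protein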
[16] = small-molecule binders of probe aInhba, primary screen, biochemical, small-molecule microarray, 635/667 nm fluorescence (AID 1148); conditions: higher = more signal;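 note: score merges 667nm spot fluorescence with signal-to-noise for antibody binding to printed compounds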
Torsin-1A (Homo sapiens) [17] = biological target: Torsin-1A (Homo sapiens) (UniProt O14656); test: torsin A binders from cell lysate, primary screen, small-molecule microarray, wild-type, 635/667 nm (AID 1149); conditions: COS7 hTOR1A-WT lysate, 635 nm fluorescence, higher = more signal
Torsin-1A (Homo sapiens) [18] = biological target: Torsin-1A (Homo sapiens) (UniProt O14656); test: small-molecule binders of mutant TOR1A in lysate, primary screen, cell lysate, small-molecule microarray, COS7 lysate, 635/667 nm fluorescence (AID 1150); conditions: COS7 hTOR1A mutant lysate, 635 nm fluorescence, higher = more signal;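 note: score pools 667 nm emission and signal to noise measuring lysate protein binding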
[19] = system: Sonic hedgehog protein (Shh); test: small-molecule binders of Shh protein, primary screen, biochemical, small-molecule microarray, 635/667 nm fluorescence (AID 1151); conditions: small-molecule microarray binding, 635 nm fluorescence; higher = more signal;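 note: Shh protein binding to compounds spotted on small-molecule microarray slides; score combines spot fluorescence intensity with signal-to-noise across triplicate slides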

Sequence of Follistatin (Homo sapiens) (P19883 whole entry, looked up): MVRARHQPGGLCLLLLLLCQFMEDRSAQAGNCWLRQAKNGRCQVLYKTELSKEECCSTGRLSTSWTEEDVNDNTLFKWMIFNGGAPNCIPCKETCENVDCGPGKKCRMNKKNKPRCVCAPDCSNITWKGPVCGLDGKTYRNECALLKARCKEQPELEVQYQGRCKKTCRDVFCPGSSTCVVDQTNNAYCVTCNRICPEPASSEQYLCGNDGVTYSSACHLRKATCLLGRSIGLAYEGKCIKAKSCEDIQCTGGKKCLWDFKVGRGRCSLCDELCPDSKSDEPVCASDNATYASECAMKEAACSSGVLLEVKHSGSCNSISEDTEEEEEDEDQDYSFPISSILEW
Sequence of Focal adhesion kinase 1 (Homo sapiens) (Q05397 whole entry, looked up): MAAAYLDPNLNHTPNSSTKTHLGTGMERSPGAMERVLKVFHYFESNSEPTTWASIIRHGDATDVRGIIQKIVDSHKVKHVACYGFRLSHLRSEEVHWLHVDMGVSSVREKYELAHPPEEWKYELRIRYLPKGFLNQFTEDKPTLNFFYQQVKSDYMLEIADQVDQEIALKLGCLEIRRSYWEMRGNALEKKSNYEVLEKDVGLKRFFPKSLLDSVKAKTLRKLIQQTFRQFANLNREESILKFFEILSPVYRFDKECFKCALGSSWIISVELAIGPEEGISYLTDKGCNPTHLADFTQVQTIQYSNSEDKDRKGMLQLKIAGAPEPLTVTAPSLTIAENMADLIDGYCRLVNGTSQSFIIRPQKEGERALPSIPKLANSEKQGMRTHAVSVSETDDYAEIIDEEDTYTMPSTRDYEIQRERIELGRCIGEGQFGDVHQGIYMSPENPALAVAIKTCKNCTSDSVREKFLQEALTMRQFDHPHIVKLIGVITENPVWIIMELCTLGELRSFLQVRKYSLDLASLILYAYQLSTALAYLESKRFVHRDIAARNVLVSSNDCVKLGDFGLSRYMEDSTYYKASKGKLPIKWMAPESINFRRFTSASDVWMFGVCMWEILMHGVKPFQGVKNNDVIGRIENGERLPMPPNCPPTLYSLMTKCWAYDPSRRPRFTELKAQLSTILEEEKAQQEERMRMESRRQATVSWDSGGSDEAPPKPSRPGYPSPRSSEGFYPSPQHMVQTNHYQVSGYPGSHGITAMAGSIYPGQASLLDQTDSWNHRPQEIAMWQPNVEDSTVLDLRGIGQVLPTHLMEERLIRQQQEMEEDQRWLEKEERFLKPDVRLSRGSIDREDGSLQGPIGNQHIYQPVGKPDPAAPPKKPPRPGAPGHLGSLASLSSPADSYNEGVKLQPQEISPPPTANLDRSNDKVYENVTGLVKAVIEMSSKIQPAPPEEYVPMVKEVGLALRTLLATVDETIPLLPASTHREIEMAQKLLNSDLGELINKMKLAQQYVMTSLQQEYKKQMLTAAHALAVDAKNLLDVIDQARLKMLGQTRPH
Sequence of Torsin-1A (Homo sapiens) (O14656 whole entry, looked up): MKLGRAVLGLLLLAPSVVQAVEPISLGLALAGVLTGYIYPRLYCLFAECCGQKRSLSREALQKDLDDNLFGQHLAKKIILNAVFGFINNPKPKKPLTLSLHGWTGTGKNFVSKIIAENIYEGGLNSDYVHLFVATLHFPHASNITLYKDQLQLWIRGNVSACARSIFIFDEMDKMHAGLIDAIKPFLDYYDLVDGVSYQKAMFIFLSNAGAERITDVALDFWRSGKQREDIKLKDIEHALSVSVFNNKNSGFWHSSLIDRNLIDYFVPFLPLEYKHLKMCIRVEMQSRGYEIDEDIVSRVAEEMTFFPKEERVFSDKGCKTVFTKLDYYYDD
Sequence of Streptavidin (Streptomyces avidinii) (P22629 whole entry, looked up): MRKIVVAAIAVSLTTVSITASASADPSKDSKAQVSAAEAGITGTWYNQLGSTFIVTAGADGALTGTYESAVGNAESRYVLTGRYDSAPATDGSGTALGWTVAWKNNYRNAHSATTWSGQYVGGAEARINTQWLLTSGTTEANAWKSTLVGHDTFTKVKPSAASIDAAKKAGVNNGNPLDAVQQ
Sequence of Luciferin 4-monooxygenase (Photinus pyralis) (P08659 whole entry, looked up): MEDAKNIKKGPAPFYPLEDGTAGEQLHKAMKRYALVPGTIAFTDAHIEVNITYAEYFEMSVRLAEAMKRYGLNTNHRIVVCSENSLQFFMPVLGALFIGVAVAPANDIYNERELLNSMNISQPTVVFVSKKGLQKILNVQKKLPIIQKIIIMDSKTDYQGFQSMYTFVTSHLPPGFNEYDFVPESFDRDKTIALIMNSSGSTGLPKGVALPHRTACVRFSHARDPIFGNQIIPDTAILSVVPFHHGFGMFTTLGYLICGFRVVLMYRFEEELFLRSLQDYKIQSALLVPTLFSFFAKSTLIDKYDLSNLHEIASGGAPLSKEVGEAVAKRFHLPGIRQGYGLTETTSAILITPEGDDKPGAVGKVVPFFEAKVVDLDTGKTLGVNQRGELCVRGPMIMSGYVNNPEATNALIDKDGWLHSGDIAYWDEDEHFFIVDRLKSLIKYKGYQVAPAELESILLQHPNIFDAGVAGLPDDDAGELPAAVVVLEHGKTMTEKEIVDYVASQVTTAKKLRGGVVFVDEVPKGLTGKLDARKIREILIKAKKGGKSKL
Sequence of Fibroblast growth factor 2 (Homo sapiens) (P09038 whole entry, looked up): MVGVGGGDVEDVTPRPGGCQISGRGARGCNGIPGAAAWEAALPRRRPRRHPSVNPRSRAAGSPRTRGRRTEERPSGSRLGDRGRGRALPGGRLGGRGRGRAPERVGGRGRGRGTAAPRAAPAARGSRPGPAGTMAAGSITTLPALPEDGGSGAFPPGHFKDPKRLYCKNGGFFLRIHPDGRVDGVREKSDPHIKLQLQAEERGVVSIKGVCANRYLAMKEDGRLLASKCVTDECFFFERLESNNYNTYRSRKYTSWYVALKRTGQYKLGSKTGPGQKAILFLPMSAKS

Compound | composite z-score [1] | composite z-score [2] | composite z-score [3] | composite z-score [4] | composite z-score [5] | composite z-score [6] | z-score [7] | composite z-score (Lefty1) | composite z-score [8] | z-score [9] | composite z-score [10] | z-score [11] | z-score [12] | z-score [13] | z-score [14] | composite z-score [15] | composite z-score [16] | composite z-score (Torsin-1A (Homo sapiens) [17]) | composite z-score (Torsin-1A (Homo sapiens) [18]) | composite z-score [19]
CN1C(=O)C2C=CC(C(O)Cc3ccccc3)N(Nc3ccccc3)C2C1=O (stereo not given) | 1.61 | 0.257 | 0.385 | 0.944 | 0.27 | -0.408 | -0.375 | -0.0697 | 1.12 | -0.492 (inactive) | -0.0943 | 0.329 (inactive) | -1.16 (inactive) | 0.626 (inactive) | 0.0426 (inactive) | 0.996 | 0.0622 | 0.279 | 0.444 | -0.52
COc1cc(CO)cc(I)c1O[C@H]1C=C(C(=O)NCCO)C[C@@H](N(CCN2CCOCC2)C(=O)C2CCOC2)[C@@H]1O (stereo not given in full) | -0.504 | -0.233 | -0.508 | 0.651 | 0.581 | 0.675 | 1.86 | 0.792 | -0.201 | -1.13 (inactive) | -0.31 | -0.846 (inactive) | 0.367 (inactive) | 0.495 (inactive) | -1.45 (inactive) | -0.512 | -0.0195 | 0.055 | 0.399 | 0.309
CC(=O)N1Cc2ccccc2C[C@@]2(COC(c3ccc(OCCCO)cc3)=N2)C1=O | 1.93 | 1.18 | 0.994 | 0.842 | 1.26 | 0.701 | -0.956 | 0.0786 | 1.29 | -2.19 (inactive) | 0.36 | -2.57 (inactive) | -0.957 (inactive) | 1.82 (inactive) | -1.42 (inactive) | 1.23 | 0.407 | 0.135 | 0.997 | 0.504
O=C1O[C@H](c2ccccc2)[C@H](c2ccccc2)N2[C@H]1[C@@H](C(=O)O)[C@]1(C(=O)Nc3ccc(C#CC4=CCCCC4)cc31)[C@H]2c1ccccc1OCCO | 1.76 | 1.23 | 0.827 | 0.922 | 1.26 | 1.08 | -2.56 | 1.63 | 1.18 | -6.51 (inactive) | 1.02 | -4.67 (inactive) | -0.177 (inactive) | 17.1 (active) | 26.1 (active) | 1.97 | 0.17 | 0.849 | 0.516 | 0.892
Cc1ccc(S[C@]2(C(=O)NC3CC3)CC(=O)N(C3Cc4ccccc4C3)[C@@H]2c2ccc(CO)cc2)cc1 | -0.172 | 0.445 | 0.0342 | -0.424 | -0.584 | -0.3 | 2.42 | -1.35 | -0.0705 | -1.28 (inactive) | -0.0244 | -1.6 (inactive) | -0.401 (inactive) | 0.324 (inactive) | -0.906 (inactive) | -0.75 | -0.0136 | -0.382 | 0.23 | -0.766
CC(C)[C@@H](CO)NC(=O)[C@H]1[C@@H](c2ccccc2)N(c2ccccc2)O[C@@H]1C | 0.398 | -0.253 | -0.168 | 0.0711 | 0.104 | 0.0808 | 0.204 | 0.216 | 0.149 | -0.21 (inactive) | -0.106 | -0.206 (inactive) | -0.736 (inactive) | -0.415 (inactive) | -1.35 (inactive) | -0.327 | 0.0953 | -0.261 | -0.0316 | 0.463
CCOC(=O)C1=CCC(c2ccc(C)cc2)N(S(=O)(=O)c2ccc(C)cc2)C1 (stereo not given) | 0.403 | 0.939 | 0.335 | 0.258 | 0.523 | -0.279 | 2.06 | 0.288 | 0.396 | 1.47 (inactive) | -0.273 | -3.23 (inactive) | 0.271 (inactive) | -0.527 (inactive) | -0.34 (inactive) | 0.841 | -0.0645 | -0.0669 | 0.121 | -0.396
O=C1C[C@]2(c3ccc([N+](=O)[O-])cc3)C(=O)N(CCN3CCOCC3)c3cc(CO)ccc3[C@H]2N1C1CCCCC1 | -0.106 | -1.24 | -0.617 | 0.975 | -0.414 | 0.189 | 0.631 | -0.599 | 0.409 | -0.648 (inactive) | -0.179 | -2.16 (inactive) | -0.02 (inactive) | -0.322 (inactive) | 0.254 (inactive) | -0.834 | -0.0021 | -0.489 | -0.517 | -0.132
CN(C)CCCCCCNC(=O)[C@@H]1C[C@@H]2C(=O)N[C@@H](CCCCN)C(=O)N2[C@@H]1c1cccc(OCCO)c1 | 3.24 | 1.31 | 2.31 | 1.01 | 1.45 | 1.59 | 1.08 | 1.66 | 1.62 | -1.61 (inactive) | 1.97 | -0.598 (inactive) | -1.19 (inactive) | -0.268 (inactive) | -0.199 (inactive) | 3.03 | 1.57 | 3.29 | 3.11 | 1.92
